Experimental data as given in PubChem BioAssay (NCI).
This is part of a sample that, as a whole, favours compounds with a hit. Of some 83,000 tested, about 20% had one in any assay.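 The endpoint reported here, percent growth, reads 100 for growth as untreated, 0 for no net growth and -100 for all cells dead.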 Calls of active or inactive are those of the source.

System: SN12C renal
Assay: NCI-60 one-dose screen, 48 h (100 = growth as untreated, 0 = no growth, -100 = all killed)
Details: 10 µM unless noted
Protocol: Growth inhibition of the SN12C human tumor cell line is measured as a screen for anti-cancer activity. Cells are grown in 96 well plates and exposed to the test compound for 48 hours. Compounds are tested at a single concentration, which is 10^-5 M for most compounds. The reported endpoint is percent growth (GI% or GIPRCNT), where numbers from 0 - 100% represent growth inhibition, and numbers from -100% - 0 represent cell death. For example, a value of 40 represents 60% growth inhibition. A value of 0 means no net growth occurred over the course of the experiment. A value of -40 indicates 40% of cells at the beginning of the experiment died by the end of the experiment. A value of -100 means all cells are dead at the end of the experiment.
NCI-60 Human Tumor Cell Lines Screen was performed using the standard one-dose NCI protocol, which is described in more detail at https://dtp.cancer.gov/discovery_development/nci-60/default.htm.
Compounds with GIPRCNT values below 10 were considered active. Activity score was based on GIPRCNT using the following formula: […]
Score is 0 for GIPRCNT values of 100 or above, 50 for GIPRCNT values of 0, and 100 for GIPRCNT values of -100.

| SMILES | growth |
| --- | --- |
| O=C(O)c1ccc([N+](=O)[O-])cc1S(=O)(=O)O | 103% (inactive) |
| Nc1ccn(C2OC(CO)C(O)C2F)c(=O)n1 (stereo not given) | 78.8% (inactive) |
| COC1=C(OC)C(=O)C(SC/C=C(\C)CCCC(C)CCCC(C)CCCC(C)C)=CC1=O (stereo not given) | 15.4% (inactive) |
| CCOC(=N)CC(=O)Nc1cccc(C)c1Cl | 98.6% (inactive) |
| COc1ccc(C2CC(c3ccccc3)=Nc3ccccc3S2)cc1 (stereo not given) | 103% (inactive) |
| Cc1ccc(/C=N/NC(N)=S)s1 | 99% (inactive) |
| O=C1NC(=O)/C(=C\c2ccncc2)N1 | 95.9% (inactive) |
| NC(=S)c1c(N)n(C2OC(CO)C(O)C2O)c2ncnc(N)c12 (stereo not given) | 15% (inactive) |
| COC(=O)C1=C(C)C(=O)CC1 | 98.3% (inactive) |
| Cc1ccc(C(C)C)c(OCC(=O)O)c1 | 100% (inactive) |
| C(=C\c1ccncc1)/c1ccncc1 | 101% (inactive) |
| O=C1C=Cc2ccccc2/C1=C/c1[nH]c(=O)[nH]c1O | 60.6% (inactive) |
| COC(=O)Cc1cc(COC(C)=O)ccc1C | 114% (inactive) |
| O=C(Nc1c(Cl)cc(Cl)cc1Cl)ON=C1CCCCC1 | 98.4% (inactive) |
| CC(C)C(C)(C)C(=O)C(C)(C)C(C)(C)C | 98.2% (inactive) |
| Cc1ccc2nc(N)nnc2c1 | 98.4% (inactive) |
| O=[N+]([O-])c1c(O)c(CNCCCO)cc(CNCCCO)c1O | 104% (inactive) |
| C=CCC(OC(C)=O)c1ccc(C(C)C)cc1 (stereo not given) | 104% (inactive) |
| CCOC(=O)Nc1nccs1 | 97.8% (inactive) |
| Cc1cc2c3ccc(C)[n+](C)c3ccc2n1C | 22.4% (inactive) |

| SMILES | growth |
| --- | --- |
| O=CNCCc1ccccc1 | 90% (inactive) |
| NNC(=O)N/N=C1\C(=O)N(c2nccs2)C(=O)C(=O)C1c1nc2ccccc2s1 (stereo not given) | 96% (inactive) |
| Nc1ncnc(Nc2ccc(C(F)(F)F)cc2)n1 | 99.8% (inactive) |
| CCOC(OCC)C(=O)c1ccccc1 | 101% (inactive) |
| COc1ccc(C)cc1NC(=O)SC(C)C | 96.6% [100 µM] (inactive) |
| C[n+]1cc2cc3c(cc2c2ccccc21)OCO3 | 9.45% (active) |
| Nc1ccc2c(c1)Cc1cc(N)c(N)cc1-2 | 93.3% (inactive) |
| CCOC(=O)c1c(C)[nH]c(C)c1C=O | 95.8% (inactive) |
| Cc1ccccc1NC(=O)Oc1ccc(Cl)cc1C(=O)c1ccccc1 | 88.2% (inactive) |
| NNC(=O)CCCCl | 102% (inactive) |
| CC(CC(CCC(=O)O)(c1ccccc1)c1ccccc1)N(C)C (stereo not given) | 99.2% (inactive) |
| O=C(CCCl)OCCOc1ccccc1 | 104% (inactive) |
| CC(=O)[C@@]1(O)CC[C@H]2[C@@H]3CC[C@@H]4CC(=O)CC[C@]4(C)[C@H]3[C@@H](O)C[C@@]21C | 95.4% (inactive) |
| CC(=O)Nc1ccc(O)c(C)c1 | 102% (inactive) |
| C#CCSc1nnnn1-c1ccccc1 | 88% (inactive) |
| c1ccc(-c2ccc3ccccc3c2)cc1 | 96.1% (inactive) |
| Cc1cc(C(=O)c2ccccc2)cc(C)c1O | 106% (inactive) |
| COc1ccc(C2CCCCC2=O)cc1 (stereo not given) | 109% (inactive) |
| Clc1ccc(C(SCc2ccccc2)SCc2ccccc2)cc1 | 104% (inactive) |
| C=C(c1ccc(N(C)C)cc1)c1ccc(N(C)C)cc1 | 1.84% (active) |
